Laboratory results taken from PubChem BioAssay AID720518 (National Center for Advancing Translational Sciences (NCATS), 2013).
Results filed as inconclusive are left out. Where a call stands in place of a potency, no number is given. Active and inactive are the calls of the source. Calls follow the shape of the full dose curve.

Test: qHTS for Inhibitors of Cell Surface uPA Generation: Wild-type Protective Antigen (WT-PrAg) Counterscreen for Cherry-picked Compounds
Details: cells, WT protective antigen toxicity counterscreen; series mostly up to 115 µM
For `O=C(CC1(O)C(=O)Nc2ccccc21)c1cccc(Br)c1` (stereo not given), the Potency was “inactive”. In the case of `COc1ccc(Cc2nnc(Nc3ccc(C)cc3)o2)cc1OC`, the Potency is reported as “inactive”. In the case of `O=C(COc1ccc(C(=S)N2CCOCC2)cc1)N1CCOCC1`, the Potency is reported as “inactive”. With `CC(NC(=O)C1CCC(C(=O)NC(C)c2ccccc2)CC1)c1ccccc1` (stereo not given) the Potency was “inactive”. For `[N-]=[N+]=NC1C[C@H](n2ccc(=O)[nH]c2=O)O[C@@H]1CO` (stereo not given in full), the Potency was “inactive”. In the case of `C/C=C(/C(=C/C)c1ccc(O)cc1)c1ccc(O)cc1`, the Potency is reported as “inactive”. In the case of `CC(C)c1ccc(C2/C(=C(\O)c3ccc4c(c3)OCCO4)C(=O)C(=O)N2CCN2CCOCC2)cc1` (stereo not given), the Potency is reported as “inactive”. With `O=C(CN(c1ccccc1F)S(=O)(=O)c1ccccc1)Nc1ccc2c(c1)OCCO2` the Potency was “inactive”. For `O=C(c1ccc(F)c([N+](=O)[O-])c1)N1CC2CC(C1)c1cccc(=O)n1C2` (stereo not given), the Potency was “inactive”. With `CC(C)(C)OC(=O)NCCCCCNC(=O)c1[nH]cnc1C(=O)Nc1ccc(Cl)cc1` the Potency was “inactive”. With `CC(=O)Nc1c2c(nn1-c1cccc(C)c1)CSC2` the Potency was “inactive”. With `NC(=O)CC(NC(=O)Cc1cccc2ccccc12)c1ccc(N2CCN(c3ccccc3)CC2)c([N+](=O)[O-])c1` (stereo not given) the Potency was “inactive”. In the case of `Fc1ccc(N2CCN(c3nc(CN4CCOCC4)nc4scc(-c5ccccc5)c34)CC2)cc1`, the Potency is reported as “inactive”. With `COc1ccc(C2C(C(=O)c3ccc(C)o3)=C(O)C(=O)N2CC2CCCO2)cc1OC` (stereo not given) the Potency was “inactive”. For `O=C(c1cc([N+](=O)[O-])cc([N+](=O)[O-])c1)N(c1ccccn1)c1ccccn1`, the Potency was “inactive”. In the case of `Clc1ccc(-c2nc3ccccn3c2CN2CCSCC2)cc1`, the Potency is reported as “inactive”. In the case of `COc1ccc(C[C@@H]2OC3(C=CC(=O)C=C3)O[C@H]2Cc2ccc(OC)cc2)cc1`, the Potency is reported as “inactive”. For `CC1(C(=O)OCC(=O)Nc2ccc(Cl)cn2)CC1(Cl)Cl` (stereo not given), the Potency was “inactive”. In the case of `CCCOc1ccc(S(=O)(=O)NNC(=O)c2cc3ccccc3o2)cc1`, the Potency is reported as “inactive”. In the case of `CCOC(=O)Cn1c(=O)cc(C)c2cccc(C)c21`, the Potency is reported as “inactive”. With `CCOc1ccccc1C(=O)NC1CCN(CC(=O)Nc2cc(OC)ccc2OC)CC1` the Potency was “inactive”. In the case of `NC(=O)c1cc2ccncc2c2ccccc12`, the Potency is reported as “inactive”. In the case of `O=C(CN1CCOC1=O)N1CCCC(Nc2ccc(F)c(F)c2)C1` (stereo not given), the Potency is reported as “inactive”. For `N#Cc1cccc(NC(=O)Cn2cnc(S(=O)(=O)N3CCOCC3)c2)c1`, the Potency was “inactive”. For `Cc1nn(CC(=O)OCC(=O)NC(C)c2ccccc2)c(C)c1[N+](=O)[O-]` (stereo not given), the Potency was “inactive”. With `O=C(Nc1cccc(-c2nn[nH]n2)c1)c1ccc(Cl)s1` the Potency was “inactive”. For `CS/C(=C\[N+](=O)[O-])Nc1ccccc1`, the Potency was “inactive”. For `O=C(C[C@H]1C[C@H](C(=O)N2CCOCC2)[C@@]2(CCC3CCCC3)c3[nH]c4cc(-c5ccco5)ccc4c3CCN2C1=O)NCc1cccc(C(F)(F)F)c1`, the Potency was “inactive”. With `S=C(Nc1ccccc1Oc1ccccc1)NC1CCCC1` the Potency was “inactive”. With `CCN(c1ccc(OC)cc1)S(=O)(=O)c1ccc2c(c1)NC(=O)CS2` the Potency was “inactive”. With `Cc1cccc(CCNC(=O)Cc2ccc(NC3=NC4CS(=O)(=O)CC4S3)cc2)c1` (stereo not given) the Potency was “inactive”. With `COc1ccc(C(=O)NC(C)c2cnn(-c3ccccn3)c2C)o1` (stereo not given) the Potency was “inactive”. With `O=C(c1cc(COc2c(F)cccc2F)on1)N1CCc2ccccc2C1` the Potency was “inactive”. In the case of `COCCOc1ccc(C(F)(F)F)cc1NC(=O)COC(=O)Cc1c[nH]c2ccccc12`, the Potency is reported as “inactive”. With `CCN(CC)S(=O)(=O)c1cc(NC(=O)COC(=O)C2CCC2)ccc1C` the Potency was “inactive”. For `O=C(O)COc1ccccc1/C=N/NC(=O)CNC(=O)c1ccco1`, the Potency was “inactive”. In the case of `Oc1c(N=NC(=S)Nc2ccccc2F)c2ccccc2n1Cc1ccccc1Cl`, the Potency is reported as “inactive”. In the case of `CC(C)C(=O)Nc1nnc(SCc2cccc(F)c2)s1`, the Potency is reported as “inactive”. For `CN1CCN(c2ccc(S(=O)(=O)N3CCOCC3)cc2NC(=O)CSCc2ccccc2)CC1`, the Potency was “inactive”. In the case of `O=C(c1cc(COc2ccc(F)cc2Cl)on1)N1CCCCCC1`, the Potency is reported as “inactive”.
